Calls of active or inactive are those of the source. The call rests on the fitted dose curve; in most records, active means well fitted inhibition curve with a large enough effect; inconclusive means small, poorly fitted or top-dose-only effect; inactive means no such curve, though single readings can be large or run the other way.
test: qHTS assay for measurement of the activity of small molecule inhibitors on Zika virus induced Caspase-3 activity in human astrocytoma cells (AID 1224859); details: SNB-19 ZIKV-induced caspase-3/7, luminescence, 6 h; series mostly up to 45.7 µM
Description: National Center for Advancing Translational Sciences [NCATS]
Johns Hopkins University School of Medicine
Increase in the Caspase-3 activity indicates an activation of apoptosis cell death pathway caused by Zika virus infection in certain types of neuronal cells including human neural progenitor cells (hNPCs), astrocytes, and astrocytoma cell line (SNB-19). This cell-based caspase-3 activity assay measures the increased caspase-3 activity in the astrocytoma cell line (SNB-19) after a 6-hour Zika virus infection with a luminescence readout. A decrease in the luminescence signal in this assay by small molecule treatment indicates an inhibitory effect of that small molecule on the Zika virus induced caspase-3 activity that may correlate with its effect on reduction of Zika virus caused cell death.
The medium for SNB-19 cells is composed of RPMI 1640 (ATCC, Cat.# 30-2001), 10% fetal bovine serum (FBS) (GE healthcare Life Sciences, Cat.# SH30071.03), and 1% Pen/Strep (Gibco, Cat.# 15140-122). A Caspase-Glo 3/7 assay kit (catalog number G8092; Promega, Madison, WI) was used to detect caspase-3 activity induced by Zika virus infection in human cells. The reagent mixture was reconstituted as described in the protocol from the manufacturer. Polystyrene tissue culture treated and PDL coated white plates were obtained from Greiner Bio-One (Monroe, NC). Cells were seeded in 384- or 1536-well assay plates and cultured at 37 C with 5% CO2 for 16 to 20 hours. The typical cell seeding density in the 1536-well plate assay is 250 cells/well in 3ul medium for SNB-19 cells in tissue culture treated plates. Compounds were added to cells and incubated for one hour before addition of ZIKV solution to cells (2 FFU/cell). After incubation at 37 C with 5% CO2 for 6 hours, the reagent mixture of Caspase-Glo 3/7 assay kit was added to each well, followed by incubation at room temperature for 30 minutes. The luminescence intensity of the assay plates was measured using a ViewLux plate reader (PerkinElmer). Data were normalized by using the cell-containing wells without ZIKV as a negative control (0% induction of caspase 3/7 activity) and wells containing ZIKV infected cells (Caspase-3 activity induced) as a positive control (100% induction of caspase 3 activity). The percentage inhibitions of the increased Caspase-3 activity by small molecule inhibitors were then calculated.

SMILES | outcome
Cc1ncc(CO)c(CN)c1O | inactive
C=CCN1C[C@H](C(=O)N(CCCN(C)C)C(=O)NCC)C[C@@H]2c3cccc4[nH]cc(c34)C[C@H]21 | inactive
CC(=O)N[C@@H](CC(C)C)C(=O)O | inactive
CC(CN(C)C)C(C)(O)Cc1ccc(Cl)cc1 (stereo not given) | inactive
CC1(C)S[C@@H]2[C@H](N=CN3CCCCCC3)C(=O)N2[C@H]1C(=O)O | inactive
CCC(C)(CN(C)C)OC(=O)c1ccccc1 (stereo not given) | inactive
Cc1cc(=O)[nH]c(=S)[nH]1 | inactive
C[C@@H](N)C(=O)O | inactive
CCCCC1(COC(=O)CCC(=O)O)C(=O)N(c2ccccc2)N(c2ccccc2)C1=O | inactive
Cc1cc(O)cc(C)c1Cl | inactive
CC(=O)SC[C@@H](Cc1ccccc1)C(=O)NCC(=O)OCc1ccccc1 | inactive
O=C1CC[C@@H](C(=O)O)N1 | inactive
NC(=O)CCCCC1CCSS1 (stereo not given) | inactive
CC1(C)S[C@@H]2[C@H](NC(=O)C(C(=O)O)c3ccccc3)C(=O)N2[C@H]1C(=O)O (stereo not given in full) | inactive
COc1cc(C(=O)NCCCCCC(=O)O)cc(OC)c1OC | inactive
Cc1cc(C)c(NC(=O)CN(CC(=O)O)CC(=O)O)c(C)c1Br | inactive
CCCNC(C)(C)COC(=O)c1ccccc1 | inactive
c1ccc2[nH]ccc2c1 | inactive
CC(=O)Oc1cccc(C)c1 | inactive
O[C@@H]1CO[C@H]2[C@@H]1OC[C@@H]2O | inactive

SMILES | outcome
CN1CC(=O)NC1=N | inactive
O=C(NCCCN1CCOCC1)c1ccc(Cl)cc1 | inactive
CCOC(N)=O | inactive
CC(=O)N(CC(O)CN(C(C)=O)c1c(I)c(C(=O)NCC(O)CO)c(I)c(C(=O)NCC(O)CO)c1I)c1c(I)c(C(=O)NCC(O)CO)c(I)c(C(=O)NCC(O)CO)c1I (stereo not given) | inactive
O=C(Cn1ccnc1[N+](=O)[O-])NCCO | inactive
Cc1c(N(C)C)c(=O)n(-c2ccccc2)n1C | inactive
O=C(O)CNC(=O)c1ccccc1I | inactive
C=CCNC(N)=S | inactive
CC(=O)N(CC(O)CO)c1c(I)c(C(=O)NCC(O)CO)c(I)c(C(=O)NCC(O)CO)c1I (stereo not given) | inactive
CCCOC(=O)c1ccc(N)cc1 | inactive
CC(=O)N[C@@H](Cc1ccc(O)cc1)C(=O)O | inactive
NNC(=O)CP(=O)(c1ccccc1)c1ccccc1 | inactive
Cc1ccc(C(C)C)c(O)c1 | inactive
COc1ccc(NS(=O)(=O)c2ccc(N)cc2)nn1 | inactive
C/C=C1\[C@H]2C=C(C)C[C@]1(N)c1ccc(=O)[nH]c1C2 | inactive
CCS(=O)(=O)CCn1c([N+](=O)[O-])cnc1C | inactive
Cc1cc(NC(=O)C2=C(O)c3ccccc3S(=O)(=O)N2C)no1 | inactive
O=C(O)/C=C/c1ccc(Cn2ccnc2)cc1 | inactive
CC(C)=CCC/C(C)=C/CO | inactive
O=C(O)c1ccccc1C(=O)Nc1ccc(S(=O)(=O)Nc2nccs2)cc1 | inactive

Source: PubChem BioAssay (NCATS)
